Measurements as given in PubChem BioAssay (NCATS).
Inconclusive results are not listed. Unmarked numbers belong to inactive results. Active and inactive are the calls of the source. Calls follow the shape of the dose curve; as a rule, active = well fitted curve in the direction sought with a large enough effect; inconclusive = small, poorly fitted or top-dose-only effect, or another doubt; inactive = no such curve, though single readings can be large; an effect the other way counts as inactive or inconclusive.

Test: qHTS of pediatric cancer cell lines to identify multiple opportunities for drug repurposing: Primary screen for MG 63 (6-TG R) cells (AID 1347105); also: nearly all actives have a fitted effect of over 50% in size
Conditions: MG 63 (6-TG R) viability, CellTiter-Glo, 48 h; series mostly up to 46 µM; activity change, negative = cytotoxic: at the top concentration
Outline: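 Cells plated at 500-1,000/well in growth medium, compounds added after 5 h. MIPE tested at 11 points (from 0.78 nM), NPC at 8 points (from 0.59 nM). CellTiter-Glo luminescence after 48 h; concentration-response curves from primary screen.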
% is scaled to controls: 0 for no effect and ±100 for the full control effect; potency is read from the fitted curve at half-maximal effect.

SMILES | activity change, negative = cytotoxic [%] | Potency
CC(=O)[C@H]1CC[C@H]2[C@@H]3C[C@H](C)C4=CC(=O)CC[C@]4(C)[C@H]3[C@@H](O)C[C@]12C | -8.47 | 
C[C@@H]1CN(CCCn2c3ccccc3c3ccccc32)C[C@H](C)N1 | -53.6 | 
NC(CO)(CO)CO | 4.18 | 
CC(=O)CC(c1ccc([N+](=O)[O-])cc1)c1c(O)c2ccccc2oc1=O (stereo not drawn) | -17.2 | 
C[C@]12CCC(=O)C=C1CC[C@H]1[C@@H]3CC[C@](O)(C(=O)CO)[C@@]3(C)C[C@H](O)[C@@]12F | -1.75 | 
C[C@H]1C[C@H]2[C@@H]3CCC4=CC(=O)C=C[C@]4(C)[C@@]3(Cl)[C@@H](O)C[C@]2(C)[C@@]1(O)C(=O)CO | 12.6 | 
COc1ccc(OC)c(C(O)CNC(=O)CN)c1 (stereo not drawn) | 13.3 | 
CCCC(=O)O[C@]1(C(=O)CO)CC[C@H]2[C@@H]3CCC4=CC(=O)CC[C@]4(C)[C@H]3[C@@H](O)C[C@@]21C | -26.7 | 
c1ccc(CNCCNCc2ccccc2)cc1 | -13.8 | 
C[C@]12C=CC(=O)C=C1[C@@H](F)C[C@@H]1[C@@H]2[C@@H](O)C[C@@]2(C)[C@H]1CC[C@]2(O)C(=O)CO | 0.91 | 
CCCCOc1ccc(OCCCN2CCOCC2)cc1 | -6.19 | 
O=C(CCCN1CCC(O)(c2ccc(Br)cc2)CC1)c1ccc(F)cc1 | -14.1 | 
CCOc1ccc2nc3cc(N)ccc3c(N)c2c1 | -20 | 
CC(=O)OCC(=O)[C@@]12OC(C)(C)O[C@@H]1C[C@H]1[C@@H]3C[C@H](F)C4=CC(=O)C=C[C@]4(C)[C@@]3(F)[C@@H](O)C[C@@]12C | -14.5 | 
CCCCC(=O)O[C@]1(C(=O)CO)CC[C@H]2[C@@H]3CCC4=CC(=O)CC[C@]4(C)[C@H]3[C@@H](O)C[C@@]21C | -12.7 | 
CCC(C(=O)OCCN(CC)CC)c1ccccc1 (stereo not drawn) | 3.94 | 
C=C1C[C@H]2[C@@H]3C=C(C)C4=CC(=O)CC[C@]4(C)[C@H]3CC[C@]2(C)[C@@]1(OC(C)=O)C(C)=O | -11.6 | 
CC(=O)OCC(=O)[C@@]1(O)[C@H](C)C[C@H]2[C@@H]3CCC4=CC(=O)C=C[C@]4(C)[C@@]3(F)[C@@H](O)C[C@@]21C | 6.33 | 
Cc1ncc(CSSCc2cnc(C)c(O)c2CO)c(CO)c1O | -22.9 | 

SMILES | activity change, negative = cytotoxic [%] | Potency
COc1cccc2c1C(=O)c1c(O)c3c(c(O)c1C2=O)C[C@@](O)(C(=O)CO)C[C@@H]3O[C@H]1C[C@H](N)[C@H](O)[C@H](C)O1 |  | 5310 nM (active)
C[C@]12C=CC(=O)C=C1CC[C@@H]1[C@@H]2[C@@H](O)C[C@@]2(C)[C@H]1CC[C@]2(O)C(=O)CO | -7.39 | 
O=C1[C@H]2CCCC[C@H]2C(=O)N1CCCCN1CCN(c2nsc3ccccc23)CC1 | -20 | 
CN=C(NC#N)Nc1ccc(C2=NNC(=O)CC2C)cc1 (stereo not drawn) | -12.7 | 
CC(=O)OCC(=O)[C@@]1(O)CC[C@H]2[C@@H]3CCC4=CC(=O)C=C[C@]4(C)[C@H]3[C@@H](O)C[C@@]21C | -14.5 | 
OC[C@H]1O[C@@H](n2cnc3c(=S)nc[nH]c32)[C@H](O)[C@@H]1O | -7.98 | 
CCCCCCCCCCCCCCNCCO | 1.53 | 
COCc1c(C(C)C)nc(C(C)C)c(/C=C/[C@@H](O)C[C@@H](O)CC(=O)O)c1-c1ccc(F)cc1 |  | 84.1 nM (active)
CC1(C)OC[C@@H](COC(=O)CCc2ccc(OC[C@@H](O)CNCCNC(=O)N3CCOCC3)cc2)O1 | 8.27 | 
NC(=O)CC[C@@H]1NC(=O)[C@H](Cc2ccccc2)NC(=O)[C@H](Cc2ccc(O)cc2)NC(=O)CCSSC[C@@H](C(=O)N2CCC[C@H]2C(=O)N[C@@H](CCCN=C(N)N)C(=O)NCC(N)=O)NC(=O)[C@H](CC(N)=O)NC1=O | -2.36 | 
C=C1C(=C/C=C2\CCC[C@]3(C)[C@@H]([C@H](C)/C=C/[C@@H](O)C4CC4)CC[C@@H]23)C[C@@H](O)C[C@@H]1O | -4.42 | 
CC1(C)O[C@@H]2C[C@H]3[C@@H]4C[C@H](F)C5=CC(=O)CC[C@]5(C)[C@H]4[C@@H](O)C[C@]3(C)[C@]2(C(=O)CO)O1 | 2.21 | 
CN1CCN(C(c2ccccc2)c2ccccc2)CC1 | -11.4 | 
CC(=O)Oc1ccc(C(c2ccc(OC(C)=O)cc2)c2ccccn2)cc1 |  | 211 nM (active)
CC(=O)Oc1ccc2c(c1)CC[C@@H]1[C@@H]2CC[C@]2(C)[C@@H](O)CC[C@@H]12 | -16.1 | 
C[C@@H]1C[C@H]2[C@@H]3C[C@H](F)C4=CC(=O)C(Cl)=C[C@]4(C)[C@@]3(F)[C@@H](O)C[C@]2(C)[C@@]1(O)C(=O)CO | -3.38 | 
C[C@@H]1C[C@H]2[C@@H]3CCC4=CC(=O)C=C[C@]4(C)[C@@]3(F)[C@@H](O)C[C@]2(C)[C@H]1C(=O)CO | 17 | 
CN(C)CC/C=C1\c2ccccc2Sc2ccc(Cl)cc21 | -14.1 | 
CN(C)C(=S)SC(=S)N(C)C |  | 4220 nM (active)

Test: qHTS of pediatric cancer cell lines to identify multiple opportunities for drug repurposing: Primary screen for control Hh wild type fibroblast cells (AID 1347106); also: nearly all actives have a fitted effect of over 55% in size;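 as to activity change, negative = cytotoxic: a drop in luminescence marks cytotoxicity and a rise apparent proliferation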
Conditions: Hh wild-type fibroblast viability, CellTiter-Glo luminescence, 48 h; series mostly up to 46 µM; activity change, negative = cytotoxic: at the top concentration
Outline: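 Viability after 48 h compound treatment at 37C, 500-1,000 cells/well, read as ATP luminescence with CellTiter-Glo. Primary screens used 11-point (MIPE, 0.78 nM-46 µM) or 8-point (NPC, 0.59 nM-46 µM) final concentrations; follow-up screens used 11-point dilutions.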

SMILES | activity change, negative = cytotoxic [%] | Potency
CC(=O)[C@H]1CC[C@H]2[C@@H]3C[C@H](C)C4=CC(=O)CC[C@]4(C)[C@H]3[C@@H](O)C[C@]12C | 0.999 | 
C[C@@H]1CN(CCCn2c3ccccc3c3ccccc32)C[C@H](C)N1 | 1.1 | 
NC(CO)(CO)CO | 3.25 | 
CC(=O)CC(c1ccc([N+](=O)[O-])cc1)c1c(O)c2ccccc2oc1=O (stereo not drawn) | 9.44 | 
C[C@]12CCC(=O)C=C1CC[C@H]1[C@@H]3CC[C@](O)(C(=O)CO)[C@@]3(C)C[C@H](O)[C@@]12F | -7.4 | 
C[C@H]1C[C@H]2[C@@H]3CCC4=CC(=O)C=C[C@]4(C)[C@@]3(Cl)[C@@H](O)C[C@]2(C)[C@@]1(O)C(=O)CO | -4.45 | 
COc1ccc(OC)c(C(O)CNC(=O)CN)c1 (stereo not drawn) | 9.48 | 
CCCC(=O)O[C@]1(C(=O)CO)CC[C@H]2[C@@H]3CCC4=CC(=O)CC[C@]4(C)[C@H]3[C@@H](O)C[C@@]21C | -5.38 | 
c1ccc(CNCCNCc2ccccc2)cc1 | -0.0052 | 
C[C@]12C=CC(=O)C=C1[C@@H](F)C[C@@H]1[C@@H]2[C@@H](O)C[C@@]2(C)[C@H]1CC[C@]2(O)C(=O)CO | -10.1 | 
CCCCOc1ccc(OCCCN2CCOCC2)cc1 | -3.34 | 
O=C(CCCN1CCC(O)(c2ccc(Br)cc2)CC1)c1ccc(F)cc1 | 4.17 | 
CCOc1ccc2nc3cc(N)ccc3c(N)c2c1 | -29.9 | 
CC(=O)OCC(=O)[C@@]12OC(C)(C)O[C@@H]1C[C@H]1[C@@H]3C[C@H](F)C4=CC(=O)C=C[C@]4(C)[C@@]3(F)[C@@H](O)C[C@@]12C | -9.11 | 
CCCCC(=O)O[C@]1(C(=O)CO)CC[C@H]2[C@@H]3CCC4=CC(=O)CC[C@]4(C)[C@H]3[C@@H](O)C[C@@]21C | -3.72 | 
CCC(C(=O)OCCN(CC)CC)c1ccccc1 (stereo not drawn) | 10.9 | 
C=C1C[C@H]2[C@@H]3C=C(C)C4=CC(=O)CC[C@]4(C)[C@H]3CC[C@]2(C)[C@@]1(OC(C)=O)C(C)=O | -9.27 | 
CC(=O)OCC(=O)[C@@]1(O)[C@H](C)C[C@H]2[C@@H]3CCC4=CC(=O)C=C[C@]4(C)[C@@]3(F)[C@@H](O)C[C@@]21C | -3.85 | 

SMILES | activity change, negative = cytotoxic [%] | Potency
Cc1ncc(CSSCc2cnc(C)c(O)c2CO)c(CO)c1O | 18.5 | 
COc1cccc2c1C(=O)c1c(O)c3c(c(O)c1C2=O)C[C@@](O)(C(=O)CO)C[C@@H]3O[C@H]1C[C@H](N)[C@H](O)[C@H](C)O1 |  | 1680 nM (active)
C[C@]12C=CC(=O)C=C1CC[C@@H]1[C@@H]2[C@@H](O)C[C@@]2(C)[C@H]1CC[C@]2(O)C(=O)CO | 0.647 | 
CN=C(NC#N)Nc1ccc(C2=NNC(=O)CC2C)cc1 (stereo not drawn) | 2.28 | 
CC(=O)OCC(=O)[C@@]1(O)CC[C@H]2[C@@H]3CCC4=CC(=O)C=C[C@]4(C)[C@H]3[C@@H](O)C[C@@]21C | -3.71 | 
OC[C@H]1O[C@@H](n2cnc3c(=S)nc[nH]c32)[C@H](O)[C@@H]1O | 6.55 | 
CCCCCCCCCCCCCCNCCO | 1.68 | 
COCc1c(C(C)C)nc(C(C)C)c(/C=C/[C@@H](O)C[C@@H](O)CC(=O)O)c1-c1ccc(F)cc1 | -14.6 | 
CC1(C)OC[C@@H](COC(=O)CCc2ccc(OC[C@@H](O)CNCCNC(=O)N3CCOCC3)cc2)O1 | 3.91 | 
NC(=O)CC[C@@H]1NC(=O)[C@H](Cc2ccccc2)NC(=O)[C@H](Cc2ccc(O)cc2)NC(=O)CCSSC[C@@H](C(=O)N2CCC[C@H]2C(=O)N[C@@H](CCCN=C(N)N)C(=O)NCC(N)=O)NC(=O)[C@H](CC(N)=O)NC1=O | -12.1 | 
CC1(C)O[C@@H]2C[C@H]3[C@@H]4C[C@H](F)C5=CC(=O)CC[C@]5(C)[C@H]4[C@@H](O)C[C@]3(C)[C@]2(C(=O)CO)O1 | 6.4 | 
CN1CCN(C(c2ccccc2)c2ccccc2)CC1 | -3.92 | 
CC(=O)Oc1ccc(C(c2ccc(OC(C)=O)cc2)c2ccccn2)cc1 | -16.9 | 
CC(=O)Oc1ccc2c(c1)CC[C@@H]1[C@@H]2CC[C@]2(C)[C@@H](O)CC[C@@H]12 | 14.5 | 
C[C@@H]1C[C@H]2[C@@H]3C[C@H](F)C4=CC(=O)C(Cl)=C[C@]4(C)[C@@]3(F)[C@@H](O)C[C@]2(C)[C@@]1(O)C(=O)CO | -4.99 | 
C[C@@H]1C[C@H]2[C@@H]3CCC4=CC(=O)C=C[C@]4(C)[C@@]3(F)[C@@H](O)C[C@]2(C)[C@H]1C(=O)CO | -4.16 | 
CN(C)C(=S)SC(=S)N(C)C |  | 1190 nM (active)
